Experimental data published in PubChem BioAssay AID1159580 (chemical genetic matrix, 2015).
Hit rate of the full screen: of about 5,500 compounds, about 2,000 (36%) were called active. About 18% were inconclusive and are not listed. No stated cut-off is given here; in the data, active means normalized growth mostly below about 0.91 (no sharp cut-off); inconclusive means no clear call, values can overlap the other calls; inactive means mostly above about 0.92. The list shows a part of the results.

Assay: chemical genetic growth profiling, strain panel (AID 1159580);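 further: tested at 20 µM; growth read once vehicle control cultures reached saturation at 30 °C; 1 = growth at the plate median or of vehicle wells; lower values mean less growth of the strain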
Details: growth OD

Which normalized growth (S. cerevisiae deletion strains, locus YJR066W, strain TOR1, hits give low values) does the source give for `COc1c(OC)c2occc2c2oc(=O)ccc12` here?
Its normalized growth is 0.929 (inactive).

What about the normalized growth (S. cerevisiae deletion strains, locus YKL009W, strain mrt4, hits give low values) of the same molecule?
The normalized growth was 0.957 (inactive).

What about the normalized growth (S. cerevisiae deletion strains, locus YKL068W, hits give low values) of the same molecule?
The normalized growth was 0.978 (inactive).

And the normalized growth (S. cerevisiae deletion strains, locus YKL085W, strain MDH1 (second series), hits give low values)?
The normalized growth was 0.97 (inactive).

What about the normalized growth (S. cerevisiae deletion strains, locus YKL085W, strain MDH1, hits give low values) of the same molecule?
The normalized growth was 0.97 (inactive).

What about the normalized growth (S. cerevisiae deletion strains, locus YKL160W, strain elf1, hits give low values) of the same molecule?
The normalized growth was 0.942 (inactive).

What about the normalized growth (S. cerevisiae deletion strains, locus YKL190W, strain CNB1, hits give low values) of the same molecule?
Its normalized growth is 0.965 (inactive).

What about the normalized growth (S. cerevisiae deletion strains, locus YKR001C, strain vps1, hits give low values) of the same molecule?
The normalized growth was 0.644 (active).

What about the normalized growth (S. cerevisiae deletion strains, locus YKR026C, strain gcn3, hits give low values) of the same molecule?
Its normalized growth is 0.967 (inactive).

And the normalized growth (S. cerevisiae deletion strains, locus YKR091W, strain srl3, hits give low values)?
The normalized growth was 0.985 (inactive).

And the normalized growth (S. cerevisiae deletion strains, locus YLL001W, strain dnm1, hits give low values)?
The normalized growth was 0.993 (inactive).

And the normalized growth (S. cerevisiae deletion strains, locus YLL026W, hits give low values)?
The normalized growth was 0.991 (inactive).

And the normalized growth (S. cerevisiae deletion strains, locus YLL041C, strain sdh2, hits give low values)?
The normalized growth was 0.975 (inactive).

What about the normalized growth (S. cerevisiae deletion strains, locus YLR027C, strain aat2, hits give low values) of the same molecule?
Its normalized growth is 0.964 (inactive).

And the normalized growth (S. cerevisiae deletion strains, locus YLR039C, strain RIC1, hits give low values)?
The normalized growth was 0.68 (inactive).

And the normalized growth (S. cerevisiae deletion strains, locus YLR058C, strain SHM2, hits give low values)?
Its normalized growth is 0.96 (inactive).

What about the normalized growth (S. cerevisiae deletion strains, locus YLR102C, strain apc9, hits give low values) of the same molecule?
Its normalized growth is 0.983 (inactive).

What about the normalized growth (S. cerevisiae deletion strains, locus YLR113W, strain HOG1, hits give low values) of the same molecule?
Its normalized growth is 0.958 (inactive).

What about the normalized growth (S. cerevisiae deletion strains, locus YLR221C, strain rsa3, hits give low values) of the same molecule?
The normalized growth was 0.952 (inactive).

What about the normalized growth (S. cerevisiae deletion strains, locus YLR258W, strain gsy2, hits give low values) of the same molecule?
Its normalized growth is 0.988 (inactive).

And the normalized growth (S. cerevisiae deletion strains, locus YLR262C, strain YPT6 (second series), hits give low values)?
Its normalized growth is 0.939 (inactive).

What about the normalized growth (S. cerevisiae deletion strains, locus YLR262C, strain YPT6, hits give low values) of the same molecule?
Its normalized growth is 0.79 (inactive).

What about the normalized growth (S. cerevisiae deletion strains, locus YLR268W, strain sec22, hits give low values) of the same molecule?
Its normalized growth is 0.927 (inactive).

What about the normalized growth (S. cerevisiae deletion strains, locus YLR320W, strain mms22, hits give low values) of the same molecule?
Its normalized growth is 0.895 (inactive).

And the normalized growth (S. cerevisiae deletion strains, locus YLR330W, strain CHS5, hits give low values)?
Its normalized growth is 0.939 (inactive).

And the normalized growth (S. cerevisiae deletion strains, locus YLR342W, strain FKS1 (second series), hits give low values)?
Its normalized growth is 0.95 (inactive).

What about the normalized growth (S. cerevisiae deletion strains, locus YLR342W, strain FKS1, hits give low values) of the same molecule?
The normalized growth was 0.992 (inactive).

And the normalized growth (S. cerevisiae deletion strains, locus YLR357W, strain rsc2, hits give low values)?
Its normalized growth is 1.01 (inactive).

And the normalized growth (S. cerevisiae deletion strains, locus YLR370C, strain arc18, hits give low values)?
The normalized growth was 0.982 (inactive).

What about the normalized growth (S. cerevisiae deletion strains, locus YLR371W, strain rom2, hits give low values) of the same molecule?
Its normalized growth is 0.816 (active).

What about the normalized growth (S. cerevisiae deletion strains, locus YLR384C, strain iki3, hits give low values) of the same molecule?
Its normalized growth is 0.991 (inactive).

And the normalized growth (S. cerevisiae deletion strains, locus YLR418C, strain cdc73, hits give low values)?
Its normalized growth is 0.754 (active).

What about the normalized growth (S. cerevisiae deletion strains, locus YML016C, strain PPZ1, hits give low values) of the same molecule?
The normalized growth was 0.936 (inactive).

And the normalized growth (S. cerevisiae deletion strains, locus YML032C, strain rad52, hits give low values)?
Its normalized growth is 0.915 (inactive).

What about the normalized growth (S. cerevisiae deletion strains, locus YML120C, strain ndi1, hits give low values) of the same molecule?
The normalized growth was 0.948 (inactive).

What about the normalized growth (S. cerevisiae deletion strains, locus YML124C, strain tub3, hits give low values) of the same molecule?
The normalized growth was 0.968 (inactive).

And the normalized growth (S. cerevisiae deletion strains, locus YMR058W, strain fet3, hits give low values)?
The normalized growth was 0.971 (inactive).

What about the normalized growth (S. cerevisiae deletion strains, locus YMR078C, strain ctf18, hits give low values) of the same molecule?
The normalized growth was 0.955 (inactive).

What about the normalized growth (S. cerevisiae deletion strains, locus YMR125W, strain sto1, hits give low values) of the same molecule?
The normalized growth was 1.01 (inactive).

What about the normalized growth (S. cerevisiae deletion strains, locus YMR129W, hits give low values) of the same molecule?
The normalized growth was 0.986 (inactive).

And the normalized growth (S. cerevisiae deletion strains, locus YMR205C, strain PFK2, hits give low values)?
The normalized growth was 0.987 (inactive).

What about the normalized growth (S. cerevisiae deletion strains, locus YMR223W, strain ubp8, hits give low values) of the same molecule?
Its normalized growth is 0.933 (inactive).

And the normalized growth (S. cerevisiae deletion strains, locus YMR231W, strain pep5, hits give low values)?
Its normalized growth is 0.987 (inactive).

What about the normalized growth (S. cerevisiae deletion strains, locus YMR263W, strain SAP30, hits give low values) of the same molecule?
The normalized growth was 0.916 (inactive).

And the normalized growth (S. cerevisiae deletion strains, locus YMR307W, strain GAS1, hits give low values)?
The normalized growth was 0.816 (inactive).

And the normalized growth (S. cerevisiae deletion strains, locus YNL067W, strain RPL9B, hits give low values)?
The normalized growth was 0.941 (inactive).

What about the normalized growth (S. cerevisiae deletion strains, locus YNL071W, strain lat1, hits give low values) of the same molecule?
The normalized growth was 0.929 (inactive).

What about the normalized growth (S. cerevisiae deletion strains, locus YNL183C, strain NPR1, hits give low values) of the same molecule?
Its normalized growth is 0.921 (inactive).

What about the normalized growth (S. cerevisiae deletion strains, locus YNL209W, strain ssb2, hits give low values) of the same molecule?
The normalized growth was 0.976 (inactive).

And the normalized growth (S. cerevisiae deletion strains, locus YNL233W, strain BNI4, hits give low values)?
Its normalized growth is 0.872 (inactive).

And the normalized growth (S. cerevisiae deletion strains, locus YNL248C, strain rpa49, hits give low values)?
Its normalized growth is 0.906 (inactive).

And the normalized growth (S. cerevisiae deletion strains, locus YNL250W, strain rad50, hits give low values)?
Its normalized growth is 0.989 (inactive).

And the normalized growth (S. cerevisiae deletion strains, locus YNL271C, strain bni1, hits give low values)?
Its normalized growth is 0.965 (inactive).

And the normalized growth (S. cerevisiae deletion strains, locus YNL298W, strain CLA4, hits give low values)?
Its normalized growth is 0.95 (inactive).

And the normalized growth (S. cerevisiae deletion strains, locus YNL307C, strain MCK1, hits give low values)?
The normalized growth was 0.859 (active).

What about the normalized growth (S. cerevisiae deletion strains, locus YNL322C, strain KRE1 (second series), hits give low values) of the same molecule?
Its normalized growth is 0.986 (inactive).

What about the normalized growth (S. cerevisiae deletion strains, locus YNL322C, strain KRE1, hits give low values) of the same molecule?
Its normalized growth is 0.973 (inactive).

And the normalized growth (S. cerevisiae deletion strains, locus YNR049C, strain mso1, hits give low values)?
The normalized growth was 0.985 (inactive).

And the normalized growth (S. cerevisiae deletion strains, locus YNR052C, strain pop2, hits give low values)?
Its normalized growth is 0.948 (inactive).

And the normalized growth (S. cerevisiae deletion strains, locus YOL012C, strain htz1)?
The normalized growth was 0.5 (inactive).

And the normalized growth (S. cerevisiae deletion strains, locus YOL147C, strain pex11, hits give low values)?
The normalized growth was 0.958 (inactive).

What about the normalized growth (S. cerevisiae deletion strains, locus YOR001W, strain rrp6, hits give low values) of the same molecule?
Its normalized growth is 0.936 (inactive).

What about the normalized growth (S. cerevisiae deletion strains, locus YOR061W, strain CKA2, hits give low values) of the same molecule?
The normalized growth was 0.962 (inactive).

What about the normalized growth (S. cerevisiae deletion strains, locus YOR069W, strain VPS5, hits give low values) of the same molecule?
The normalized growth was 0.968 (inactive).

What about the normalized growth (S. cerevisiae deletion strains, locus YOR070C, strain gyp1, hits give low values) of the same molecule?
Its normalized growth is 0.977 (inactive).

What about the normalized growth (S. cerevisiae deletion strains, locus YOR080W, strain dia2, hits give low values) of the same molecule?
The normalized growth was 0.98 (inactive).

What about the normalized growth (S. cerevisiae deletion strains, locus YOR083W, strain WHI5, hits give low values) of the same molecule?
The normalized growth was 0.908 (inactive).

What about the normalized growth (S. cerevisiae deletion strains, locus YOR106W, strain vam3, hits give low values) of the same molecule?
The normalized growth was 0.946 (inactive).

And the normalized growth (S. cerevisiae deletion strains, locus YOR136W, strain idh2, hits give low values)?
The normalized growth was 0.995 (inactive).

And the normalized growth (S. cerevisiae deletion strains, locus YOR144C, strain elg1, hits give low values)?
Its normalized growth is 0.954 (inactive).

And the normalized growth (S. cerevisiae deletion strains, locus YOR184W, strain ser1, hits give low values)?
The normalized growth was 0.859 (active).

What about the normalized growth (S. cerevisiae deletion strains, locus YOR231W, strain MKK1, hits give low values) of the same molecule?
The normalized growth was 0.956 (inactive).

What about the normalized growth (S. cerevisiae deletion strains, locus YOR265W, strain rbl2, hits give low values) of the same molecule?
Its normalized growth is 0.985 (inactive).

What about the normalized growth (S. cerevisiae deletion strains, locus YOR270C, strain vph1, hits give low values) of the same molecule?
Its normalized growth is 0.857 (inactive).

And the normalized growth (S. cerevisiae deletion strains, locus YOR290C, strain snf2, hits give low values)?
The normalized growth was 0.944 (inactive).

And the normalized growth (S. cerevisiae deletion strains, locus YOR316C, strain cot1, hits give low values)?
Its normalized growth is 0.985 (inactive).

And the normalized growth (S. cerevisiae deletion strains, locus YPL051W, strain arl3, hits give low values)?
The normalized growth was 0.933 (inactive).

And the normalized growth (S. cerevisiae deletion strains, locus YPL055C, strain LGE1, hits give low values)?
The normalized growth was 0.87 (inactive).

And the normalized growth (S. cerevisiae deletion strains, locus YPL078C, strain atp4, hits give low values)?
Its normalized growth is 0.932 (inactive).

What about the normalized growth (S. cerevisiae deletion strains, locus YPL106C, strain sse1, hits give low values) of the same molecule?
Its normalized growth is 0.94 (inactive).

What about the normalized growth (S. cerevisiae deletion strains, locus YPL240C, strain hsp82, hits give low values) of the same molecule?
Its normalized growth is 0.958 (inactive).

What about the normalized growth (S. cerevisiae deletion strains, locus YPL241C, strain CIN2, hits give low values) of the same molecule?
Its normalized growth is 0.941 (inactive).

What about the normalized growth (S. cerevisiae deletion strains, locus YPL256C, strain CLN2, hits give low values) of the same molecule?
The normalized growth was 0.973 (inactive).

What about the normalized growth (S. cerevisiae deletion strains, locus YPR119W, strain clb2, hits give low values) of the same molecule?
The normalized growth was 0.98 (inactive).

What about the normalized growth (S. cerevisiae deletion strains, locus YPR141C, strain kar3, hits give low values) of the same molecule?
Its normalized growth is 0.985 (inactive).

And the normalized growth (S. cerevisiae deletion strains, locus YPR163C, strain tif3, hits give low values)?
Its normalized growth is 0.917 (inactive).

And the normalized growth (S. cerevisiae deletion strains, locus YPR167C, strain met16, hits give low values)?
Its normalized growth is 0.96 (inactive).

And the normalized growth (S. cerevisiae deletion strains, strain wtn01, hits give low values)?
The normalized growth was 0.957 (inactive).

And the normalized growth (S. cerevisiae strains, strain wild type, hits give low values)?
The normalized growth was 0.967 (inactive).
